# PubChem BioAssay AID1573 (National Center for Advancing Translational Sciences (NCATS), 2009)
# Results filed as inconclusive are left out. A call without a number means that no potency is given here. Active and inactive are the calls of the source. The call rests on the fitted dose curve; in most records, active means well fitted inhibition curve with a large enough effect; inconclusive means small, poorly fitted or top-dose-only effect; inactive means no such curve, though single readings can be large or run the other way.
# Target: Thyroid hormone receptor beta (Homo sapiens) (UniProt P10828)
# Assay: Concentration Response Confirmation Assay for Inhibitors of the Interaction of Thyroid Hormone Receptor and Steroid Receptor Coregulator 2
# Details: TRb LBD + Texas Red SRC2 peptide, fluorescence polarization, 5 h; series mostly up to 92.2 µM
# Source text: NIH Molecular Libraries Probe Production Network [MLPCN] NIH Chemical Genomics Center [NCGC] MLPCN Grant: DK058080 Assay Provider: R. Kip Guy, St. Jude Children's Research Hospital NCGC Assay Overview: Thyroid receptor (TR) regulates many homeostatic processes including basal metabolism, cardiovascular function, body weight, and lipid trafficking. TR modulators are potential therapeutics for obesity and hyperlipidemias but current thyroid analogs have undesirable side effects, particularly cardiac stimulation. To identify inhibitors that specifically prevent the interaction of TR with the steroid receptor coregulator 2 (SRC2), a fluorescence polarization assay was screened. This assay detects interaction of the ligand-binding domain of human TRb with a Texas Red labeled SRC2 peptide, corresponding to a 20 amino acid region of the nuclear receptor interaction domain (Arnold et al., 2006). Small molecule inhibitors that block the interaction of TR and SRC2 are detected by a decrease in fluorescence polarization. This assay is a confirmation assay for AID 1469. Arnold, L. A.; Estebanez-Perpina, E.; Togashi, M.; Shelat, A.; Ocasio, C. A.; McReynolds, A. C.; Nguyen, P.; Baxter, J. D.; Fletterick, R. J.; Webb, P.; Guy, R. K. A high-throughput screening method to identify small molecule inhibitors of thyroid hormone receptor coactivator binding. Sci STKE 2006, p 13.
# NCGC Assay Protocol Summary: For screening, 5 uL/well 0.6 uM TRb and 20 nM SRC2 Texas Red in protein buffer (20mM Tris hydrochloride, 100mM NaCl, 10% glycerol, 1mM EDTA, 0.01% NP-40, 1mM DTT, 1uM T3 and 5% DMSO) was dispensed into black solid 1536-well plates (Grenier) using a solenoid-based dispenser. Following transfer of 23 nL compound or DMSO vehicle by a pin tool, the plates were centrifuged 15 s at 1000 RPM and incubated 5 hr at ambient temperature. The plates were read by an Envision (Perkin Elmer) to detect fluorescence polarization of SRC2 Texas Red (555 nm excitation and 632 nm emission). Data were normalized to unbound (all components except TRb) and bound SRC2 Texas Red controls. In this assay, we provide % activity data for each concentration as well as potencies for the active compounds. Keywords: NIH Roadmap, MLPCN, MLI, MLSMR, qHTS, NCGC, qHTS, thyroid hormone receptor, steroid receptor coactivator, fluorescence polarization
# Chain of Thyroid hormone receptor beta (Homo sapiens) (P10828 whole entry, looked up): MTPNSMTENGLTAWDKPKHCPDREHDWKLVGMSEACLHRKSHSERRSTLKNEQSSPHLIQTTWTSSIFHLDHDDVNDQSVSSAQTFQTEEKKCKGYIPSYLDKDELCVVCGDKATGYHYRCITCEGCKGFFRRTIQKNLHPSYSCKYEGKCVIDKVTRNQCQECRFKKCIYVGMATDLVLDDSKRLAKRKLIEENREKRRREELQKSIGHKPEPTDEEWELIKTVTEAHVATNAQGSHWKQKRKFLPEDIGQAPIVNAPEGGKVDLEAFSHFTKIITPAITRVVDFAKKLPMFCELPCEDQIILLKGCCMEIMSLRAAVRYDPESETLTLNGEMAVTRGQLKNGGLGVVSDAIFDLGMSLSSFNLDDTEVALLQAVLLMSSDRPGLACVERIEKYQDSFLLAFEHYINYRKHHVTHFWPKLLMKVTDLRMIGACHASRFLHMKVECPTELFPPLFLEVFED
row,SMILES,Potency
1,O=C(O)/C=C/C(=O)Nc1ccc(OC(F)(F)F)cc1Br,50.1 µM (active)
2,Nc1cc(-c2ccncc2)c[nH]c1=O,inactive
